Test systems include HCT-15 colon; HT29 colon; SNB-75 CNS; SNB-19 CNS; U251 CNS; PC-3 prostate; SK-MEL-5 melanoma; UACC-62 melanoma; LOX IMVI melanoma; SK-MEL-28 melanoma; SK-MEL-2 melanoma; EKVX NSCLC; SN12C renal; UO-31 renal; TK-10 renal; ACHN renal; CAKI-1 renal; A498 renal; MOLT-4 leukemia; CCRF-CEM leukemia.
Common to all, as to test: NCI-60 one-dose screen, 48 h (100 = growth as untreated, 0 = no growth, -100 = all killed)
Conditions in all cases: 10 µM unless noted

The structures appear in SMILES notation. The panel holds about 83,000 compounds, 20% with a hit somewhere; the sample as a whole holds those more often.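 Note: values are percent growth. 100 is the growth of untreated cells, values between 100 and 0 indicate rising inhibition; between -100 and 0 indicates cell death.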 A number with no mark means an inactive call. The source made the active and inactive calls. Rule for the calls: active = growth percent below 10; inactive = the rest.

Take `CCC(c1ccc(O)cc1)C(CC)c1ccc(O)c(F)c1` (configuration not stated): the growth with HCT-15 colon is 78.2%; in the assay with HT29 colon, 102%; with SNB-75 CNS, 78.7%; in the assay with SNB-19 CNS it was 125%; in the assay with U251 CNS, 89.8%; in the assay on PC-3 prostate, 72.1%. Moreover, the growth in the assay with SK-MEL-5 melanoma is 66.4%; in the assay with UACC-62 melanoma, 59.4%; in the assay on LOX IMVI melanoma it was 87.2%; with SK-MEL-28 melanoma, 78.9%; in the assay on SK-MEL-2 melanoma, 75.1%; with EKVX NSCLC, 84.2%. Also, the growth in the assay on SN12C renal is 88.2%; in the assay with UO-31 renal, 55.4%; with TK-10 renal, 96.6%; with ACHN renal, 90.5%; in the assay on CAKI-1 renal, 89.2%; with A498 renal, 107%. Further, the growth in the assay with MOLT-4 leukemia was 54.9%.
In the case of `COc1ccccc1N1CCN(CCn2c(=O)c3c(c4ccccc4n3C)n(C)c2=O)CC1`, the growth was 101% in the assay on HCT-15 colon; 68.3% in the assay on HT29 colon; 107% in the assay with SNB-75 CNS; 95.2% in the assay on SNB-19 CNS; 84.2% with U251 CNS; 84.4% with PC-3 prostate. Further, the growth was 95.8% with SK-MEL-5 melanoma; 92.4% in the assay with UACC-62 melanoma; 96.3% in the assay on LOX IMVI melanoma; 115% in the assay on SK-MEL-28 melanoma; 60.2% with SK-MEL-2 melanoma; 106% with EKVX NSCLC. Also, the growth in the assay on SN12C renal was 81.8%; in the assay with UO-31 renal, 77.6%; in the assay with TK-10 renal, 78.9%; in the assay with ACHN renal, 98.5%; in the assay with CAKI-1 renal it was 101%; in the assay with A498 renal it was 109%. In addition, the growth with CCRF-CEM leukemia was 102%; with MOLT-4 leukemia, 88.1%.
For `CC(=O)C1=C(O)C=C2Oc3c(C(=O)/C=C/c4cc(Cl)cc(Cl)c4)c(O)c(C)c(O)c3[C@]2(C)C1=O`, the growth in the assay with HCT-15 colon is -35.5% (active); in the assay on HT29 colon, -23.5% (active); in the assay on SNB-75 CNS, -39.9% (active); in the assay on SNB-19 CNS, -24.4% (active); in the assay on U251 CNS it was -29.9% (active); with PC-3 prostate it was -21.1% (active). Moreover, the growth in the assay with SK-MEL-5 melanoma is -89.2% (active); with UACC-62 melanoma, -71.2% (active); in the assay on LOX IMVI melanoma it was -54% (active); in the assay on SK-MEL-28 melanoma, -36.1% (active); in the assay with SK-MEL-2 melanoma, -62.8% (active); in the assay on EKVX NSCLC it was -15.6% (active). Further, the growth was -31.8% (active) in the assay with SN12C renal; -17.4% (active) in the assay on TK-10 renal; -12.4% (active) in the assay on ACHN renal; 2.74% (active) in the assay on CAKI-1 renal; -57.7% (active) with A498 renal; -22% (active) in the assay on CCRF-CEM leukemia. For the same compound, in the assay with MOLT-4 leukemia, the growth is -25.3% (active).
Take `CCn1cc2c(cc1=O)-c1nc3ccccc3c3ccnc(c13)C2=O`: the growth was 50.2% in the assay on HCT-15 colon; 57.3% in the assay on HT29 colon; 46.9% in the assay on SNB-75 CNS; 37.4% with SNB-19 CNS; 44.6% in the assay on U251 CNS; 63.5% with PC-3 prostate. For the same compound, the growth in the assay with SK-MEL-5 melanoma was 42.8%; with UACC-62 melanoma, 37.9%; in the assay on LOX IMVI melanoma it was 57%; with SK-MEL-28 melanoma, 72.4%; in the assay on SK-MEL-2 melanoma, 62.3%; in the assay with EKVX NSCLC, 87.8%. For the same compound, the growth in the assay with SN12C renal was 16.5%; in the assay with UO-31 renal, 42.5%; in the assay with TK-10 renal it was 86.1%; in the assay on ACHN renal, 10.1%; in the assay with CAKI-1 renal, 60%; in the assay on A498 renal, 81.7%. Also, the growth with CCRF-CEM leukemia was 104%; with MOLT-4 leukemia it was 80.6%.
As to `CCOC(=O)c1c2c(n3ccc(NC(=O)CCN(CC)CC)cc13)C(=O)c1ncccc1C2=O`, the growth is 50.3% with HCT-15 colon; 38.4% with HT29 colon; 33% in the assay with SNB-75 CNS; 53.3% in the assay on SNB-19 CNS; 53.2% in the assay on U251 CNS; 61.1% with PC-3 prostate. Further, the growth with SK-MEL-5 melanoma was 45.1%; in the assay on UACC-62 melanoma, 50.8%; in the assay on LOX IMVI melanoma, 10.3%; in the assay with SK-MEL-28 melanoma, 88.8%; in the assay on SK-MEL-2 melanoma it was 29.3%; in the assay with SN12C renal, 27.6%. In addition, the growth is 28.8% in the assay on UO-31 renal; 36.5% in the assay with TK-10 renal; 16.1% with ACHN renal; 23% in the assay on CAKI-1 renal; 46.9% in the assay on A498 renal; 52.9% with CCRF-CEM leukemia. Further, the growth with MOLT-4 leukemia was 29.3%.
`O=C1c2cc3c(cc2-c2c1c1cc(Cl)c(Cl)cc1c(=O)n2C[C@H](O)CO)OCO3`: the growth is 1.28% (active) in the assay on HCT-15 colon; -38.8% (active) in the assay with HT29 colon; -31.4% (active) in the assay with SNB-75 CNS; -6.61% (active) with SNB-19 CNS; -63.4% (active) in the assay on U251 CNS; 5.35% (active) in the assay with PC-3 prostate. Moreover, the growth was -84.8% (active) with SK-MEL-5 melanoma; -66.8% (active) in the assay on UACC-62 melanoma; -70.9% (active) in the assay with LOX IMVI melanoma; 0.507% (active) in the assay with SK-MEL-28 melanoma; -28.3% (active) in the assay on SK-MEL-2 melanoma; 14.2% in the assay on EKVX NSCLC. For the same compound, the growth is -22.2% (active) with SN12C renal; -61.3% (active) in the assay on UO-31 renal; -28% (active) in the assay on TK-10 renal; -47.2% (active) in the assay with ACHN renal; -0.657% (active) in the assay on CAKI-1 renal; -73.3% (active) in the assay on A498 renal. The growth in the assay with CCRF-CEM leukemia is -5.01% (active); with MOLT-4 leukemia it was -24.8% (active).
With `COc1ccc(-c2cc(=O)[nH]c3c(OC)c4ccccc4c(OC)c23)cc1`, the growth was 26.3% in the assay with HCT-15 colon; 2.07% (active) in the assay on HT29 colon; 13.3% in the assay on SNB-75 CNS; 50.5% with SNB-19 CNS; 23.8% in the assay on U251 CNS; 14.8% in the assay on PC-3 prostate. The growth with SK-MEL-5 melanoma was 18.8%; with UACC-62 melanoma, 21.1%; in the assay on LOX IMVI melanoma it was 46.9%; with SK-MEL-28 melanoma, 56.6%; in the assay with SK-MEL-2 melanoma it was 27.6%; in the assay on EKVX NSCLC, 26.4%. Moreover, the growth in the assay with SN12C renal is 43.2%; in the assay with UO-31 renal, 31.3%; in the assay with TK-10 renal it was 47.8%; with ACHN renal it was 50.5%; with CAKI-1 renal, 38.7%; with A498 renal it was -4.12% (active). Also, the growth in the assay with CCRF-CEM leukemia was 10.8%; in the assay on MOLT-4 leukemia, 6.7% (active).
